Source: PubChem BioAssay AID588689 (Southern Research Specialized Biocontainment Screening …, 2011)
Among all 340,000 compounds or so, about 1,000 (0.29%) were called active. No stated cut-off is given here; in the data, inconclusive means inhibition above about 29% without an active follow-up result; inactive means below that. Not all results are given here. Measured potencies and affinities stand elsewhere.

Molecular target: Genome polyprotein (Dengue virus type 2 (strain 16681-PDK53)) (UniProt P29991)
Assay: flavivirus cap methylation enzyme inhibition – biochemical, confirmation dose response, primary screen (AID 588689)
Conditions: Dengue-2 NS5 methyltransferase capping enzyme assay, at 25 µM, stronger effect = higher value
[1] = measured here: pilot screen replicate inhibition

Row | Structure (SMILES) | inhibition | inhibition [1]
1 | O=C(CN1C(=O)c2ccccc2C1=O)OCC(=O)c1ccc(F)cc1 | 5.07% (inactive) | 
2 | COc1cc(C(=O)NCC(c2ccco2)N2CCOCC2)cc(OC)c1OC (configuration not stated) | -3.67% (inactive) | 
3 | CCOc1ccc(CCN2C(=S)N([C@@H](CC(C)C)CN3CCCC3CN3C(=S)NC[C@@H]3CC(C)C)C[C@@H]2Cc2ccccc2)cc1 (some centres not stated) | 0.65% (inactive) | 
4 | O=C(c1ccc(NC(=S)Nc2ccc(Cl)c(Cl)c2)cc1)N1CCCC1 | -10.3% (inactive) | 
5 | Cc1ccc(S(=O)(=O)CC(=O)c2cc3cccc(C)c3oc2=O)cc1 | 5.44% (inactive) | 
6 | COc1cccc2cc(C(=O)CS(=O)(=O)c3ccc(C)cc3)c(=O)oc12 | 10.9% (inactive) | 
7 | COCCCNC(=O)/C=C/c1c(Cl)cccc1Cl | -0.74% (inactive) | 
8 | CCOc1ccc(C2C(C(=O)c3ccc(C)o3)=C(O)C(=O)N2c2cc(C)on2)cc1OC (configuration not stated) | 4.09% (inactive) | 
9 | Cc1cc(N2C(=O)C(O)=C(C(=O)c3ccco3)C2c2cccc(Cl)c2)no1 (configuration not stated) | -4.65% (inactive) | 
10 | Cc1cc(N2C(=O)C(O)=C(C(=O)c3ccc(C)o3)C2c2cccc(Cl)c2)no1 (configuration not stated) | 10.9% (inactive) | 
11 | COC(=O)c1ccc(C2C(C(=O)c3ccc(C)o3)=C(O)C(=O)N2c2cc(C)on2)cc1 (configuration not stated) | -3.53% (inactive) | 
12 | Cc1cc(N2C(=O)C(O)=C(C(=O)c3ccco3)C2c2cccc(O)c2)no1 (configuration not stated) | -4.44% (inactive) | 
13 | COc1cccc(C2C(C(=O)c3ccc(C)o3)=C(O)C(=O)N2c2cc(C)on2)c1 (configuration not stated) | -1.77% (inactive) | 
14 | O=C(NCN1CCN(c2ccccn2)CC1)c1cnccn1 | -4.12% (inactive) | 
15 | O=C(Nc1cccc([N+](=O)[O-])c1)c1cc(S(=O)(=O)Nc2ccccn2)ccc1Cl | 0.65% (inactive) | 
16 | O=C(COC(=O)CSc1ccc([N+](=O)[O-])cc1)NCC1CCCO1 (configuration not stated) | 5.91% (inactive) | 
17 | Cc1ccc2c(c1)c1ccc3c(c1n2C)C(=O)C=CC3=O | 47.6% (inactive) | 
18 | Cc1ccc(C)c2c1c1ccccc1n2C | 0.78% (inactive) | 
19 | COc1ccc2c(c1)c1ccc3c(c1n2C)C(=O)C=CC3=O | 5.87% (inactive) | 
20 | Cc1cc(=O)n(C)c2ccccc12 | -7.77% (inactive) | 
21 | CCC(C)NC(=O)CCSCCC(=O)NC(C)CC (configuration not stated) | -4.42% (inactive) | 
22 | CCCC(C)C(=O)Nc1ccc(S(N)(=O)=O)cc1 (configuration not stated) | -3.64% (inactive) | 
23 | CCOC(=O)C1CCCN(S(=O)(=O)NC[C@H]2O[C@@H](n3cnc4c(N)ncnc43)[C@H](O)[C@@H]2O)C1 (some centres not stated) | -8.6% (inactive) | -4.29%

Row | Structure (SMILES) | inhibition | inhibition [1]
24 | Fc1cnc(N2CCc3ccccc32)nc1N1CCc2ccccc21 | -0.68% (inactive) | 
25 | O=C(O)c1ccc2c(c1)C(=O)N(Cc1ccco1)C2=O | 5.56% (inactive) | 
26 | Cc1ccc(C=C2C(=O)c3ccccc3C2=O)o1 | 1.92% (inactive) | 
27 | Cc1ccc(C(=O)O)cc1-c1ccc(C=C2C(=O)c3ccccc3C2=O)o1 | -0.73% (inactive) | 
28 | Cc1cc(C(=O)O)ccc1-n1c(C)cc(C=C2C(=O)c3ccccc3C2=O)c1C | -19.9% (inactive) | 
29 | O=C1C(=Cc2ccco2)C(=O)c2ccccc21 | -4.01% (inactive) | 
30 | O=C(O)c1ccc2c(c1)C(=O)N(N1C(=O)c3ccccc3C1=O)C2=O | 5.13% (inactive) | 
31 | COc1cc(COC(=O)c2cnc(C)cn2)c(OC)cc1Br | 7.48% (inactive) | 
32 | Cc1cc(Br)ccc1SCC(=O)OCC(=O)NCc1ccco1 | 13.5% (inactive) | 
33 | COC(=O)CCC(=O)COc1ccccc1C#N | -1.61% (inactive) | 
34 | O=S(=O)(O)c1cc(O)c(N=Nc2ccc(O)cc2O)c2ccccc12 | 22.4% (inactive) | 
35 | Oc1ccc(N=Nc2ccc(Br)cc2)c(O)c1 | 7.83% (inactive) | 
36 | CCOC(=O)CSc1nc2c(sc(=S)n2-c2ccc(OCC)cc2)c(=O)[nH]1 | 0% (inactive) | 
37 | CCOc1ccc(-n2c(=S)sc3c(=O)n(-c4ccccc4)c(SCC(=O)O)nc32)cc1 | -5.28% (inactive) | 
38 | CC(C)N1C(=O)C(=O)N(CC(=O)N2c3ccccc3NC(=O)CC2C)C1=O (configuration not stated) | 4.36% (inactive) | 
39 | COCC(C)NC(=O)c1cc(-c2ccccc2OC)on1 (configuration not stated) | -5.61% (inactive) | 
40 | CCOC(=O)C1=CN2CCCC[C@@H]2CC1=O | -4.81% (inactive) | 
41 | CCOC(=O)C1=CN2CCC[C@H]2CC1=O | -9.17% (inactive) | 
42 | Cc1ccc(S(=O)(=O)NCCC(=O)N2CCC(Cc3ccccc3)CC2)cc1 | -2.89% (inactive) | 
43 | CCN(CC(=O)Nc1ccccc1C(F)(F)F)C(=O)c1ccc2c(c1)NC(=O)C(C)S2 (configuration not stated) | -4.95% (inactive) | 
44 | NC(=O)C1CCN(C(=O)c2ccc3c(=O)n(Cc4ccco4)c(SCc4ccc([N+](=O)[O-])cc4)nc3c2)CC1 | 12.3% (inactive) | 
45 | CC1(NC(=O)N2CCOCC2)CCS(=O)(=O)C1 (configuration not stated) | 0% (inactive) | 
46 | CC1(C)CC(=O)C(C(C2=C(O)CC(C)(C)CC2=O)c2ccc([N+](=O)[O-])cc2)C(=O)C1 (configuration not stated) | 1.82% (inactive) | 

Row | Structure (SMILES) | inhibition | inhibition [1]
47 | CC1(C)CC(=O)C(C(C2=C(O)CC(C)(C)CC2=O)c2ccc(Cl)c([N+](=O)[O-])c2)C(=O)C1 (configuration not stated) | -1.46% (inactive) | 
48 | COc1cc(C(=O)NCC(=O)N2CCN(S(=O)(=O)c3ccccc3C(F)(F)F)CC2)cc(OC)c1OC | -3.36% (inactive) | 
49 | O=c1sc2ccccc2c(N2CCOCC2)c1[N+](=O)[O-] | -3.49% (inactive) | 
50 | C=CSc1sc(Cl)c(N2CCOCC2)c1[N+](=O)[O-] | 0% (inactive) | 
51 | CC1CN(C2=NC(=O)/C(=C3/C(=O)N(Cc4ccc(F)cc4)c4ccccc43)S2)CC(C)O1 (configuration not stated) | -3.91% (inactive) | 
52 | O=C(O)CCN1C(=O)C(=C2CCCCCC2)SC1=S | 10.4% (inactive) | 
53 | O=C(O)CCN1C(=O)/C(=C2\C(=O)N(Cc3ccccc3Cl)c3ccccc32)SC1=S | 22.2% (inactive) | 
54 | CN1C(=O)/C(=C2\SC(=S)N(CCCCCC(=O)O)C2=O)c2ccccc21 | -1.55% (inactive) | 
55 | NN1C(=O)/C(=C2/Sc3ccccc3N2CCCS(=O)(=O)O)SC1=S | -12.9% (inactive) | 
56 | COCCN1C(=O)/C(=C2/C(=O)N(CC(=O)Nc3ccccc3Cl)c3ccccc32)SC1=S | 6.48% (inactive) | 
57 | CC(C)NC(=O)COC(=O)c1ccccc1Oc1ccccc1 | -2.2% (inactive) | 
58 | CCOC(=O)C1=C(C)N=c2s/c(=C3/C(=O)Nc4ccccc43)c(=O)n2C1c1ccc(C)cc1 (configuration not stated) | 22.8% (inactive) | 
59 | CCOC(=O)C1=C(C)N=c2s/c(=C\c3ccc(OCC(=O)O)c(OC)c3)c(=O)n2C1c1ccc(OC)cc1 (configuration not stated) | -8.46% (inactive) | 
60 | O=C(NN=C1CCCC1)c1ccc(Cl)cc1 | -2.6% (inactive) | 
61 | O=C1CCC/C(=N\NC(=O)COc2ccc(Cl)cc2)C1 | 3.18% (inactive) | 
62 | O=C(CSc1nccc(=O)[nH]1)Nc1ccc(S(=O)(=O)N2CCOCC2)cc1 | 0% (inactive) | 
63 | Cc1ccc(CNC(=O)CCn2ccc3cc(S(=O)(=O)N4CCCC4)ccc32)cc1 | -4.92% (inactive) | 
64 | Cc1onc(-c2ccccc2)c1C(=O)OCC(=O)Nc1ccccc1 | 8.65% (inactive) | 
65 | O=C(Nc1ccccc1Cl)c1ccccc1 | 1.49% (inactive) | 
66 | O=C(NC1=C(Nc2ccc(Cl)cc2)C(=O)c2ccccc2C1=O)c1ccccc1 | -1.83% (inactive) | 
67 | O=C1C=C(Nc2ccccc2)C(=O)c2ccccc21 | -2.9% (inactive) | 
68 | CC(=O)Nc1ccc(NC2=CC(=O)c3ccccc3C2=O)cc1 | -5.82% (inactive) | 
69 | O=C(Nc1cccc(Cl)c1)C1C2C=CC3(O2)C1C(=O)N(CCCN1CCCCC1)C3C(=O)NC1CCCCC1 (configuration not stated) | -16% (inactive) | 

Row | Structure (SMILES) | inhibition | inhibition [1]
70 | Cc1ccc(OCCCc2c(C)n[nH]c2C)cc1 | -5.36% (inactive) | 
71 | CCCC1CC(CSc2ncn[nH]2)OC1=O (configuration not stated) | -12.3% (inactive) | 
72 | Cc1ccc(S(=O)(=O)N(CC(=O)N2CCOCC2)c2ccc(Br)cc2)cc1 | -8.01% (inactive) | 
73 | Cc1ccc2ccc(S(=O)(=O)NCc3ccccn3)cc2c1 | -1.67% (inactive) | 
74 | COc1cccc(CNC(=O)c2ccc(CS(=O)Cc3ccc(C)cc3)o2)c1 (configuration not stated) | -4.44% (inactive) | 
75 | O=C(Nc1ccc(S(=O)(=O)NCc2ccco2)cc1)c1cccc(F)c1 | -4.85% (inactive) | 
76 | COc1ccc(C2CC(c3ccccc3)=NN2c2ccc(N)cc2)cc1 (configuration not stated) | -12.8% (inactive) | 
77 | COc1ccc(C2CC(c3ccccc3)=NN2c2ccc(C(N)=O)cc2)cc1 (configuration not stated) | -4.66% (inactive) | 
78 | N#C/C(=C\c1cccc(Oc2ccc(C(F)(F)F)cc2[N+](=O)[O-])c1)c1nc2ccccc2[nH]1 | -4.47% (inactive) | 
79 | CCN(CC)C(=O)c1ccc(NS(=O)(=O)c2ccc(/C=C/C(=O)O)cc2)cc1 | 2.19% (inactive) | 
80 | CC1=C/C(=C(\c2ccc(O)c(C)c2)c2ccccc2S(=O)(=O)O)C=CC1=O | 0.65% (inactive) | 3.04%
81 | CC1=C/C(=C(/c2ccc(O)c(C)c2)c2ccccc2S(=O)(=O)O)C=CC1=O | -1.1% (inactive) | 
82 | CC1=CC(=O)C=C/C1=C(/c1ccc(O)cc1C)c1ccccc1S(=O)(=O)O | -1.47% (inactive) | 
83 | Cc1cc(C(=O)CS(=O)(=O)c2ccccc2)cc(C)c1O | -11.8% (inactive) | 
84 | O=C(NC(=O)c1ccccc1)OCCN1C(=O)c2ccccc2C1=O | -5.92% (inactive) | 
85 | Cc1cc(S(=O)(=O)N2CCOCC2)ccc1OCC(=O)Nc1ccccc1C(F)(F)F | -3.32% (inactive) | 
86 | OCCNc1nc2ccccc2nc1NCCO | 15.3% (inactive) | 
87 | OCCNc1c2ccccc2nc2ccccc12 | -2.34% (inactive) | 
88 | CC#CCCc1nc2ccccc2c(=O)n1N | -9.73% (inactive) | 
89 | COCCCNC(=O)CCc1nc(-c2ccccc2Cl)no1 | -2.35% (inactive) | 
90 | O=C(O)COc1ccc(/C=N/NC(=O)c2cn(-c3ccccc3)nc2-c2ccccc2)cc1 | 5.65% (inactive) | 
